In the library only some 6.8% were active in any assay of this set; here they are far more common.
Pf Dd2 inh: P. falciparum Dd2 growth inhibition. SYBR Green, 72 h; active compounds read low. activity change, % at 10 µM. 94,000 tested, 2.3% active; in the data active = activity change below about -80%; inconclusive = no clear call, values can overlap the other calls
C diff HTS: inhibitors of Clostridium difficile growth; 86,000 tested, 0.25% active; Clostridium difficile clinical isolate growth, OD600, 24 h; active compounds read low; growth activity, negative = inhibition, % at 16 µg/mL (by protocol);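 active = mean growth activity at or below -80% and every replicate also at or below -80%; inconclusive = mean at or below -80% but some replicate above -80%; inactive = mean growth activity above -80%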;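 also: 0% = DMSO wells and -100% = levofloxacin 16 µg/mL wells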
T cruzi growth-1: inhibitors of T. cruzi proliferation | T. cruzi beta-gal in NIH3T3, GalScreen luminescence, 90 h | inhibition, % at 8.34 µM | 77,000 tested, 5.9% active;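 active = mean inhibition above about 93%, with at least 55% of replicates each passing it, limit read from the data, passing the limit was not always enough; inconclusive = only one of those two conditions holds; inactive = neither condition holds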
T cruzi growth-2: Trypanosoma cruzi proliferation inhibition; shares compounds with T cruzi growth-1; T. cruzi beta-gal in NIH3T3, GalScreen luminescence, 90 h; inhibition, % at 8.35 µM; 5,600 tested, 72% active;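 active = mean replicate inhibition above about 95% and at least 55% of replicates individually reaching it, limit read from the data; inconclusive = only one of the two criteria is met; inactive = neither criterion is met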
T cruzi growth-3: Trypanosoma cruzi proliferation inhibition. T. cruzi beta-gal in NIH3T3, GalScreen luminescence, 90 h. AID 651740. shares compounds with T cruzi growth-1. inhibition, % at 2.09 µM. 5,600 tested, 21% active;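 active = mean inhibition above about 95%, with at least 55% of replicates also reaching it, limit read from the data; inconclusive = meets just one of the two conditions; inactive = meets neither condition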;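 also: plate controls were neutral control median for no effect and positive control median for full effect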
NIH3T3 tox: kills mouse NIH/3T3 fibroblasts. cytotoxicity (signal decrease), % at 8.35 µM. NIH/3T3 viability, CellTiter-Glo ATP luminescence, 90 h. 5,600 tested, 14% active. shares compounds with T cruzi growth-1;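 active = mean signal decrease across replicates above about 35% based on untreated-well scatter, with enough replicates individually passing, limit read from the data; inconclusive = no rule stated though some were filed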;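 also: 0% = median of neutral control wells and 100% = median of positive control wells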
3T3 cytotox 2: NIH/3T3 (mouse) viability loss. shares compounds with T cruzi growth-1. inhibition, % at 24.9 µM. NIH/3T3 viability, CellTiter-Glo ATP luminescence, 90 h. 5,600 tested, 56% active. AID 651744;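 active = mean loss of cell viability signal at or above a set limit, and enough replicates individually reaching it; inconclusive = meets only the mean limit or only the replicate share; inactive = meets neither condition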;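 also: 0% = median of neutral control wells and 100% = median of positive control wells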
* hit, by the source's call; ? = inconclusive; / = no result shown.

SMILES	Pf Dd2 inh	C diff HTS	T cruzi growth-1	T cruzi growth-2	T cruzi growth-3	NIH3T3 tox	3T3 cytotox 2
C[C@@H]1CCCCO[C@@H](CN(C)C(=O)C2CCCCC2)[C@@H](C)CN([C@H](C)CO)C(=O)c2cc(NC(=O)Nc3ccc(F)cc3)ccc2O1	-49	10	12	/	/	/	/
CN1c2ccc(-c3cccc(C#N)c3)cc2[C@@H]2[C@@H](CCN2C(=O)Cc2ccccn2)[C@@H]1CO	-50	-20	106*	102*	51	-11	36*
COc1ccc(NC(=O)Nc2ccc3c(c2)C(=O)N([C@@H](C)CO)C[C@@H](C)[C@@H](CN(C)CC2CC2)OCCCC[C@@H](C)O3)cc1	-75	4	13	/	/	/	/
O=C(C[C@H]1CC[C@@H]2[C@H](COC[C@H](O)CN2CCc2ccccc2)O1)NCc1ccc(Oc2ccccc2)cc1	-8	/	103*	102*	95	0	107*
C[C@H](CO)N1C[C@H](C)[C@H](CN(C)C(=O)CC2CC2)Oc2cc(C#CCC3CCCC3)ccc2S1(=O)=O	-66	4	121*	99*	63	2	104*
CNC[C@@H]1Oc2cc(-c3cncnc3)ccc2S(=O)(=O)N([C@@H](C)CO)C[C@H]1C	/	-5	46	/	/	/	/
C[C@H]1CCCCO[C@H](CN(C)C(=O)Cc2ccccc2)[C@@H](C)CN([C@@H](C)CO)C(=O)c2cc(NS(=O)(=O)c3cccs3)ccc2O1	-23	-2	41	/	/	/	/
O=C(NC[C@H]1CC[C@@H]2[C@@H](CN2C(=O)C2CCOCC2)O1)c1cccnc1	28	-2	/	/	/	/	/
C[C@H]1CCCCO[C@H](CN(C)S(=O)(=O)c2ccccc2)[C@@H](C)CN([C@@H](C)CO)C(=O)c2cc(NS(=O)(=O)c3ccc(Cl)cc3)ccc2O1	-52	-4	114*	103*	94	-12	-7
COCc1cn(CC[C@H]2CC[C@H](NC(=O)Nc3ccc(Cl)cc3)[C@@H](CO)O2)nn1	2	3	24	/	/	/	/
COc1ccc(S(=O)(=O)Nc2ccc3c(c2)C(=O)N([C@H](C)CO)C[C@@H](C)[C@@H](CN(C)Cc2ccc4c(c2)OCO4)OCCCC[C@H](C)O3)cc1	-69	-4	55	/	/	/	/
CC(C)(O)C#Cc1ccc([C@@H]2[C@@H](CO)N3CCCCN(Cc4ccccc4F)C[C@@H]23)cc1	2	6	47	/	/	/	/
N#Cc1ccc(-c2ccc3c(c2)[C@H]2[C@H](CCN2C(=O)c2ccccc2F)[C@H](CO)N3)cc1	-7	2	88	/	/	/	/
C[C@@H]1CCCCO[C@@H](CN(C)C(=O)C2CCCCC2)[C@@H](C)CN([C@H](C)CO)C(=O)c2cc(NC(=O)Nc3ccc(C(F)(F)F)cc3)ccc2O1	-50	3	117*	87	63	30	26*
CC=Cc1ccc2n(c1=O)C[C@@H]1[C@@H](CO)[C@H](C(=O)NCC3CC3)[C@H]2N1C(=O)CC (mixture of isomers)	14	-5	-15	/	/	/	/
CC(C)C#Cc1ccc2c(c1)O[C@H](CN(C)C(=O)c1cccnc1)[C@@H](C)CN([C@H](C)CO)S2(=O)=O	-12	5	92	/	/	/	/
C[C@@H]1CN([C@H](C)CO)C(=O)Cc2cc(NC(=O)Nc3cccc4ccccc34)ccc2O[C@@H]1CN(C)Cc1ccc(-c2ccccc2)cc1	6	11	98*	112*	62	19	?
C[C@@H]1CN([C@H](C)CO)C(=O)c2cccc(NS(=O)(=O)c3ccccc3)c2O[C@H]1CN(C)S(=O)(=O)c1cn(C)cn1	-1	3	25	/	/	/	/
CC(C)CC#Cc1ccc2c(c1)O[C@H](CN(C)C(=O)NC(C)C)[C@@H](C)CN([C@@H](C)CO)S2(=O)=O	-33	/	70	/	/	/	/
COc1ccc(CN(C)C[C@@H]2OCCCC[C@H](C)Oc3ccc(NC(=O)c4ccncc4)cc3C(=O)N([C@H](C)CO)C[C@@H]2C)cc1	-21	6	-27	/	/	/	/
CC(C)(O)C#Cc1ccc([C@@H]2[C@@H](CO)N3CCCCN(C(=O)c4cccc(F)c4)C[C@@H]23)cc1	27	1	113*	52	14	-8	8
OC[C@H]1[C@@H](c2ccc(C#Cc3ccccc3)cc2)[C@H]2CN(CC3CCOCC3)CCCCN21	-16	0	94	/	/	/	/

Compound activity from PubChem BioAssay.
